Screening data: PubChem BioAssay, Broad Institute
BH1578 lux ind = induces V. cholerae light production without autoinducers. V. cholerae BH1578 lux reporter, luminescence, 6 h. activation, % at 18.7 µM. 0.16% of 350,000 active; in the data active means activation mostly above about 9.7%, no sharp cut-off; inconclusive means no clear call, values can overlap the other calls; inactive means mostly below about 3.7%
FadD28 binding = inhibitors of Mycobacterium tuberculosis FadD28 bisubstrate binding; inhibition, % at 12.5 µM; FadD28 bisubstrate probe binding, fluorescence polarization; 0.22% of 360,000 active; in the data active means inhibition above about 8.5%, passing the limit was not always enough; inconclusive means no clear call, values can overlap the other calls
BioA inh-1 = BioA (M. tuberculosis) enzyme inhibition | inhibition, % at 9.99 µM | purified M. tuberculosis BioA enzyme, plate reader | 0.096% of 360,000 active | AID 602481; in the data active means inhibition above about 40%; inconclusive means no clear call, values can overlap the other calls
Y pestis TopoI = inhibitors of Yersinia pestis topoisomerase I; Y. pestis Topo-I cleavage product accumulation, plate reader; activity, % at 10 µM; 0.064% of 360,000 active; in the data active means activity above about 50%, passing the limit was not always enough; inconclusive means no clear call, values can overlap the other calls
TcdB inh = blocks C. difficile toxin B glycohydrolase activity. 0.24% of 350,000 active. inhibition, % at 9.99 µM. TcdB glycohydrolase enzymatic assay, plate reader; in the data active means inhibition above about 10%
BioA inh-2 = blocks M. tuberculosis BioA aminotransferase; max activity, %; shares compounds with BioA inh-1; 310 tested, under 10 active; AID 651679; purified BioA enzyme, plate reader, dose response;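 further: top concentration of the dilution series was 10 µM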
Target sequence (P9WQ81 whole entry, looked up): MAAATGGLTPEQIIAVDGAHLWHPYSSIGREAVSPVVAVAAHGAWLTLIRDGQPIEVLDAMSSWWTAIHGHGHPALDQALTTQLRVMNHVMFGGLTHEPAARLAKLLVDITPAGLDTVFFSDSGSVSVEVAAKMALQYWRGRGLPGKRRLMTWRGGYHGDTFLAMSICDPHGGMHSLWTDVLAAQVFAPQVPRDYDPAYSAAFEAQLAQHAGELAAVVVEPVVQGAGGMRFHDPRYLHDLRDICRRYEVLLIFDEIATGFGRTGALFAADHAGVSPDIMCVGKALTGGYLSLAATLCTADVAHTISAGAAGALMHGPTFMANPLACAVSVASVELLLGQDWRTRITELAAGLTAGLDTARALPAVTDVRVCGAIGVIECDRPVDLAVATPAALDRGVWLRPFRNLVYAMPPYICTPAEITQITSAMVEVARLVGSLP
HepG2 cytotox = cytotoxicity in HepG2 cells; plate reader; shares compounds with BioA inh-1; max activity, %; AID 651898; 310 tested, under 10 active
3T3 cytotox 5 = NIH3T3 viability loss; NIH3T3 cytotoxicity, plate reader; AID 651900; 310 tested, under 10 active; shares compounds with BioA inh-1; activity change, negative = cytotoxicity, % at 26 µM
Large screens that a line does not name were inactive (follow-up assays come after a bar, where shown). Hits are enriched below; roughly 0.61% of the tested compounds scored in any of these assays. Unless noted, how the calls were made is not given here.

O=C(O)CN1C(=O)/C(=C\c2cc(Br)ccc2OCc2ccc([N+](=O)[O-])cc2)SC1=S	BioA inh-1 62 | BioA inh-2 inactive | HepG2 cytotox inconclusive | 3T3 cytotox 5 inconclusive
O=C(O)CCS(=O)(=O)c1nc(-c2cccs2)cc(C(F)(F)F)n1	BioA inh-1 57 | BioA inh-2 inactive | HepG2 cytotox inactive | 3T3 cytotox 5 inactive
Cc1ccccc1-c1cnc2c(c1)C(=O)N([C@@H](C)CO)C[C@H](C)[C@H](CN(C)C(=O)c1ccc(F)cc1)O2	none (no result: BH1578 lux ind, FadD28 binding, Y pestis TopoI)
COc1ccc(NC(=O)N(C)C[C@@H]2OCCCC[C@H](C)Oc3ccc(NC(=O)Nc4ccccc4)cc3C(=O)N([C@H](C)CO)C[C@@H]2C)cc1	none (no result: BH1578 lux ind, FadD28 binding, Y pestis TopoI)
O=C1N(Cc2ccccc2)Cc2ccccc2[C@H]2OC(c3ccc(OCCCO)cc3)=N[C@@]12CCS(=O)(=O)c1ccccc1	none (no result: BH1578 lux ind, FadD28 binding, Y pestis TopoI)
C[C@H](CO)N1C[C@H](C)[C@H](CN(C)CC2CCCCC2)OCCCC[C@H](C)Oc2ccc(NC(=O)Nc3ccc(F)cc3)cc2C1=O	none (no result: BH1578 lux ind, FadD28 binding, Y pestis TopoI)
CCOC(=O)c1c(N2C(=O)C3C4C=CC(C4)C3C2=O)sc2c1CCC(C)C2 (stereo not given)	none
COc1ccc(CCNC(=O)c2cnc3n(c2=O)CCS3)cc1OC	BioA inh-1 48 (no result: TcdB inh) | BioA inh-2 inactive | HepG2 cytotox inactive | 3T3 cytotox 5 inactive
CC(=O)c1ccc(NC(=O)/C(=C\c2ccccc2)NC(=O)/C=C/c2ccccc2)cc1	none (no result: BioA inh-1, TcdB inh)
CC1=CC2=NC(=O)/C(=C\c3cc(C)n(-c4ccccc4F)c3C)C(=N)N2O1	BioA inh-1 41 | BioA inh-2 inactive | HepG2 cytotox inactive | 3T3 cytotox 5 inactive
O=C(Nc1ccc(N2CCN(c3ccc(O)cc3)CC2)cc1)Oc1ccccc1	none
C[C@H]1CN([C@@H](C)CO)C(=O)c2cc(NS(=O)(=O)c3cn(C)cn3)ccc2O[C@H]1CN(C)Cc1ccccc1	none (no result: BH1578 lux ind, FadD28 binding, Y pestis TopoI)
CCC(=O)N1CC(=O)N2[C@H](CO)[C@@H](c3ccc(C#Cc4cccc(OC)c4)cc3)[C@H]2C1	none (no result: BH1578 lux ind, FadD28 binding, BioA inh-1, Y pestis TopoI)
C[C@@H]1CN([C@@H](C)CO)C(=O)c2cc(C#Cc3cccnc3)cnc2O[C@H]1CN(C)S(C)(=O)=O	BioA inh-1 74 (no result: BH1578 lux ind, FadD28 binding, Y pestis TopoI) | BioA inh-2 inactive | HepG2 cytotox inactive | 3T3 cytotox 5 inactive
Cc1cc2c(c(=O)n1Cc1cccnc1)C(Cc1ccccc1)C(C#N)=C(N)O2 (stereo not given)	none (no result: BioA inh-1, TcdB inh)
COC(=O)c1c(C(=O)OC)c(-c2ccc(F)cc2)n2c1CS(=O)C2 (stereo not given)	BioA inh-1 60 | BioA inh-2 inactive | HepG2 cytotox inactive | 3T3 cytotox 5 inactive
COc1ccc(/C=C2\SC(=O)N(CC(=O)Nc3ccc(O)cc3)C2=O)cc1OC	none
COC(=O)c1c(C(=O)OC)c(-c2ccccc2)n2c1CS(=O)C2 (stereo not given)	BioA inh-1 73 (no result: TcdB inh) | BioA inh-2 inactive | HepG2 cytotox inactive | 3T3 cytotox 5 inactive
Cc1cc2c(c(=O)n1Cc1cccnc1)C(c1cccs1)C(C#N)=C(N)O2 (stereo not given)	BioA inh-1 64 (no result: TcdB inh) | BioA inh-2 inactive | HepG2 cytotox inactive | 3T3 cytotox 5 inactive
C=CCc1c(C)nc(SC)nc1Nc1ccc(C(=O)O)cc1	none (no result: TcdB inh)
CCCNC(=O)[C@@H]1[C@@H](CO)[C@@H]2Cn3c(ccc(/C=C/c4ccccc4)c3=O)[C@H]1N2C(=O)c1ccncc1	none (no result: BH1578 lux ind, FadD28 binding, Y pestis TopoI)
COc1ccc(-c2cc(NC=O)c3ncc(-c4cccc(C(=O)N(C)C)c4)n3c2)cn1	BioA inh-1 42 | BioA inh-2 inactive | HepG2 cytotox inactive | 3T3 cytotox 5 inactive
O=C(Nc1ccc(Cl)cc1)N[C@H]1CC[C@H](CCn2cc(C3(O)CCCC3)nn2)O[C@H]1CO	none (no result: BH1578 lux ind, FadD28 binding, Y pestis TopoI)
CNC[C@@H]1Oc2cc(-c3cncnc3)ccc2S(=O)(=O)N([C@H](C)CO)C[C@H]1C	none (no result: BH1578 lux ind, FadD28 binding, Y pestis TopoI)
O=C(COc1ccc2ccc(=O)oc2c1)Nc1cccnc1	BioA inh-1 49 | BioA inh-2 inactive | HepG2 cytotox inactive | 3T3 cytotox 5 inactive
CCc1nn(CC(=O)N2CCN(Cc3ccc4c(c3)OCO4)CC2)c(=O)c2cc3occc3n12	BioA inh-1 57 (no result: TcdB inh) | BioA inh-2 inactive | HepG2 cytotox inactive | 3T3 cytotox 5 inactive
